Results filed as inconclusive are left out. Active and inactive are the calls of the source. The call rests on the fitted dose curve; in most records, active means well fitted activation curve with a large enough effect in the repeat runs; inconclusive means weak or mixed curves; inactive means flat fitted curve, though single readings scatter.
On the % scale 0 is the no-effect control and ±100 the full control effect.

The test is described as follows: A CellTox Green Cytotoxicity Assay to monitor cytotoxicity in HEK293 cells - 24 hour (AID 1224875). Further: nearly all actives have a fitted effect of over 45% in size. The conditions noted are these: CellTox Green fluorescence, stronger effect = higher value; series mostly up to 76.8 µM. In outline: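 Each value comes from one timepoint of a single continuous run in which HEK293 cells with CellTox Green were exposed to compound for up to 40 h at 37 C, dye fluorescence rising with cell death.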
For the compound `Cc1cc(C)c(N=Nc2c(O)c(S(=O)(=O)O)cc3cc(S(=O)(=O)O)ccc23)cc1C`, the activity change was 16.7% [at 6.97 µM] (inactive).

With `COc1cc2c(cc1OC)-c1cc3ccc(OC)c(OC)c3c[n+]1CC2`, the call was inactive.

Regarding `CC1OC1C1CCC2(C)OC2C1` (centres undefined), the outcome was inactive.

Regarding `C=COCC1CCC(COC=C)CC1` (centres undefined), the call was inactive.

For the compound `CC(C)CC(C)(N)C#N` (centres undefined), the call was inactive.

Turning to `NCCCC[C@H](N[C@@H](CCc1ccccc1)C(=O)O)C(=O)N1CCC[C@H]1C(=O)O`, the result was inactive.

On to `CNCCO`, for which the compound was called inactive.

Consider `Cc1cccc(C)c1NC(=O)CC12CCCN1CCC2`, for which the call was inactive.

With `Cc1nc(C2CCCCC2)c(-c2ccc(S(N)(=O)=O)c(F)c2)o1`, the outcome was inactive.

For `CCN[C@@H]1C[C@H](N)[C@@H](OC2OC(CN)=CCC2N)[C@H](O)[C@H]1O[C@H]1OC[C@](C)(O)[C@H](NC)[C@H]1O` (some centres undefined), the activity change is 6.99% [at 0.29 µM] (inactive).

Turning to `COc1ccnc(CS(=O)c2nc3cc(OC(F)F)ccc3[nH]2)c1OC` (centres undefined), the compound was classed as inactive.

Consider `C[N+]1(C)[C@@H]2CC(OC(=O)[C@H](CO)c3ccccc3)C[C@H]1[C@@H]1O[C@@H]12` (some centres undefined), for which the compound was called inactive.

On to `CC[N+](CC)(CC)CCOc1cccc(OCC[N+](CC)(CC)CC)c1OCC[N+](CC)(CC)CC`, for which the compound was called inactive.

Take `C1CCC2=NCCCN2CC1`: the call was inactive.

Take `CCCCCCCCCC[N+](C)(C)[O-]`: the result was inactive.

`CCOc1ccccc1OCC`: the result was inactive.

For `C=C(C)C(=O)OCCOCCOCCOCCOC(=O)C(=C)C`, the outcome was inactive.

On to `C[N+](C)(CCOc1ccccc1)Cc1cccs1`, for which the result was inactive.

Take `CCOC(=O)C1=NOC(c2ccccc2)(c2ccccc2)C1`: the compound was called inactive.

The record behind these values is PubChem BioAssay (Tox21).
